Results published in PubChem BioAssay AID1159580 (chemical genetic matrix, 2015).
Among all 5,500 compounds or so, about 2,000 (36%) were called active. Inconclusive results (about 18%) are left out. No stated cut-off is given here; in the data, active means normalized growth mostly below about 0.91 (no sharp cut-off); inconclusive means no clear call, values can overlap the other calls; inactive means mostly above about 0.92. The list shows a part of the results.

Test: chemical genetic growth profiling, strain panel (AID 1159580);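 further: tested at 20 µM; growth read once vehicle control cultures reached saturation at 30 °C; 1 = growth at the plate median or of vehicle wells; lower values mean less growth of the strain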
Details: S. cerevisiae deletion strains, growth OD

Measured: normalized growth

O=C1c2ccccc2C(=O)c2c(O)c(O)cc(O)c21
active: locus YAL021C, strain ccr4, hits give low values 0.105 | locus YAL026C, strain drs2, hits give low values 0.209 | locus YAL030W, strain snc1, hits give low values 0.471 | locus YBL061C, strain skt5, hits give low values 0.403 | locus YBR009C, strain hhf1, hits give low values 0.415 | locus YBR023C, strain chs3, hits give low values 0.35 | locus YBR171W, strain sec66, hits give low values 0.541 | locus YBR231C, strain swc5, hits give low values 0.228 | locus YBR279W, strain paf1, hits give low values 0.478 | locus YCL011C, strain gbp2, hits give low values 0.436 | locus YCL016C, strain dcc1, hits give low values 0.492 | locus YCL061C, strain MRC1, hits give low values 0.503 | locus YCL069W, strain vba3, hits give low values 0.426 | locus YCR088W, strain abp1, hits give low values 0.548 | locus YDL005C, strain med2, hits give low values 0.114 | locus YDL040C, strain nat1, hits give low values 0.639 | locus YDR001C, strain nth1, hits give low values 0.583 | locus YDR069C, strain doa4, hits give low values 0.22 | locus YDR137W, strain rgp1, hits give low values 0.136 | locus YDR159W, strain sac3, hits give low values 0.475 | locus YDR195W, strain ref2 0.766 | locus YDR297W, strain sur2, hits give low values 0.47 | locus YDR334W, strain swr1, hits give low values 0.206 | locus YDR335W, strain msn5, hits give low values 0.386 | locus YDR392W, strain spt3, hits give low values 0.164 | locus YEL003W, strain gim4, hits give low values 0.392 | locus YEL037C, strain rad23, hits give low values 0.421 | locus YEL061C, strain CIN8 (second series), hits give low values 0.494 | locus YER015W, strain faa2, hits give low values 0.323 | locus YER016W, strain bim1, hits give low values 0.505 | locus YER111C, strain swi4, hits give low values 0.223 | locus YER155C, strain BEM2 (second series), hits give low values 0.248 | locus YFR010W, strain ubp6, hits give low values 0.412 | locus YGL167C, strain pmr1, hits give low values 0.212 | locus YGL173C, strain kem1, hits give low values 0.193 | locus YGL227W, strain vid30, hits give low values 0.627 | locus YGL240W, strain doc1, hits give low values 0.383 | locus YGL253W, strain hxk2, hits give low values 0.262 | locus YHR013C, strain ard1, hits give low values 0.293 | locus YHR027C, strain rpn1, hits give low values 0.268 | locus YHR030C, strain SLT2, hits give low values 0.183 | locus YHR079C, strain IRE1, hits give low values 0.202 | locus YHR142W, strain chs7, hits give low values 0.242 | locus YJL092W, strain hpr5, hits give low values 0.529 | locus YJL095W, strain BCK1 (second series), hits give low values 0.121 | locus YJL095W, strain BCK1, hits give low values 0.192 | locus YJL115W, strain asf1, hits give low values 0.431 | locus YJL129C, strain trk1, hits give low values 0.396 | locus YJL154C, strain vps35, hits give low values 0.489 | locus YJL164C, strain tpk1, hits give low values 0.339 | locus YJL166W, strain qcr8, hits give low values 0.327 | locus YJL187C, strain SWE1, hits give low values 0.434 | locus YJR066W, strain TOR1, hits give low values 0.174 | locus YKL160W, strain elf1, hits give low values 0.507 | locus YKR026C, strain gcn3, hits give low values 0.665 | locus YKR091W, strain srl3, hits give low values 0.648 | locus YLL001W, strain dnm1, hits give low values 0.39 | locus YLL026W, hits give low values 0.444 | locus YLL041C, strain sdh2, hits give low values 0.584 | locus YLR027C, strain aat2, hits give low values 0.435 | locus YLR113W, strain HOG1, hits give low values 0.199 | locus YLR221C, strain rsa3, hits give low values 0.414 | locus YLR258W, strain gsy2, hits give low values 0.455 | locus YLR262C, strain YPT6 (second series), hits give low values 0.141 | locus YLR320W, strain mms22, hits give low values 0.266 | locus YLR342W, strain FKS1, hits give low values 0.443 | locus YLR357W, strain rsc2, hits give low values 0.534 | locus YLR370C, strain arc18, hits give low values 0.293 | locus YLR384C, strain iki3, hits give low values 0.401 | locus YML120C, strain ndi1, hits give low values 0.334 | locus YMR058W, strain fet3, hits give low values 0.33 | locus YMR125W, strain sto1, hits give low values 0.699 | locus YMR129W, hits give low values 0.557 | locus YMR205C, strain PFK2, hits give low values 0.356 | locus YMR231W, strain pep5, hits give low values 0.296 | locus YNL071W, strain lat1, hits give low values 0.306 | locus YNL183C, strain NPR1, hits give low values 0.159 | locus YNL209W, strain ssb2, hits give low values 0.252 | locus YNL248C, strain rpa49, hits give low values 0.336 | locus YNL322C, strain KRE1 (second series), hits give low values 0.424 | locus YNR049C, strain mso1, hits give low values 0.489 | locus YOR001W, strain rrp6, hits give low values 0.446 | locus YOR070C, strain gyp1, hits give low values 0.439 | locus YOR080W, strain dia2, hits give low values 0.435 | locus YOR083W, strain WHI5, hits give low values 0.399 | locus YOR106W, strain vam3, hits give low values 0.193 | locus YOR231W, strain MKK1, hits give low values 0.197 | locus YOR265W, strain rbl2, hits give low values 0.447 | locus YOR270C, strain vph1, hits give low values 0.165 | locus YOR290C, strain snf2, hits give low values 0.282 | locus YPL051W, strain arl3, hits give low values 0.168 | locus YPL078C, strain atp4, hits give low values 0.344 | locus YPL106C, strain sse1, hits give low values 0.491 | locus YPL240C, strain hsp82, hits give low values 0.497 | locus YPL256C, strain CLN2, hits give low values 0.228
